Results on 17 molecules are retold here after article PMC12864922, “TDP-43 directly inhibits mRNA accumulation in neurites through modulation of mRNA stability”.

Substitutions are numbered along the chain they refer to. In all, about 9,900 sequences were measured (“r (bound/input frequency ratio)”: median about 0.7, highest 2% from about 6.5 on). Only a selection was taken, and the highest values are over-represented in it overall.

The chains are these.
B1: ENSMUSG00000042529.274|Kcnj12 (ssRNA)
RNA: GGGAGUUCUACAGUCCGACGAUCGCUUCGAUAUCCGCAUGCUAGUGUGCUUACCUGCCACUCACCUCUCUAUCUAGUUGUCGAGUCUAGGGAAGGGCAGAGGGUGGGUCCUGGCCACUGGGUGCCACUGUGGGAGCCGGGGCACCUGUCAUUCUUUCUGAGUAGGUGGGCCUGUAUCCAGAGCAGGGUCUAGGGGCUCCUGCUCCCGGCUCAUCUCAGUGGCCUGAAGCAUUCAAAACUCUAGCCAGCCCCAUCCUCCUCCCUGCCAGAAUGGUCCAGUCCCUGGGCCCUGCUGGAGAGCAGCCUCUUGCGGUCGCACUAGUGUGGAAUUCUCGGGUGUCAAGG
B2: ENSMUSG00000004113.47|Cacna1b (ssRNA)
RNA: GGGAGUUCUACAGUCCGACGAUCGCUUCGAUAUCCGCAUGCUAGCUAUCACUGCACUUUGGGACUCAGCACUGGCGUCCGGGCGCGGCACAGCUACCACCACCCCGAUCAGGACCACUGGUGCUAGCUGCACCACGACCACCCAUGUACCAGCUCCAUGGGUGAGGGUUCCAGUUGAUGAGUUUUAUCAUCCGCUCUGGGCUGUGGGGUCACAGCCCUGGGAGGAGGGCCCUCACAUCUCGGCCUCUGUGGUGGAGGCUCCUGCUUCCCUCCCUCCCUCCCUUUUACACUGGAUAGACUAAUACUCUUGCGGUCGCACUAGUGUGGAAUUCUCGGGUGUCAAGG
B3: ENSMUSG00000004113.89|Cacna1b|48:52;211:215;227:232 (ssRNA)
RNA: GGGAGUUCUACAGUCCGACGAUCGCUUCGAUAUCCGCAUGCUAGACUAAUAAAGCCCUUUCUUAGAGGGACAUGGUUCUCUCUAUCCUCCACACAACUGCCUUCCUGGGUUCCAUGCCAGAUGUUGGAUCCUAAGCAGGAGGUAGCUGAGUUGAGAUGGACCCAGCAAAUCCAAAUCCUAUGUCAUGGCCUCCAGCAUCCAGGGUGGGUCCUUGGGACUUUUCUUAGGAGGGACUUUCUGAGCCUCGUGGAGACACACGUUUGUCCAAAACACACGCAUGGGAGAUAGGGUACCCCUGAAAGCCUCUUGCGGUCGCACUAGUGUGGAAUUCUCGGGUGUCAAGG
B4: ENSMUSG00000058297.451|Spock2 (ssRNA)
RNA: GGGAGUUCUACAGUCCGACGAUCGCUUCGAUAUCCGCAUGCUAAGCAAGCUUCGUGUUUCCUCAGGAGCAAGGUCACACAGGUCAGAUUAUUGUCGGUCCUGCGGGCCUCAUCCUUGAAUAAGCUGCCUGCCCAGUUCCUCCAUCCGUGUUCCUGCCUGCUCCCGUUCCCUUGUUGCGGGCAGGAGAGGUAGGGCUGUGUUGGAAAGAGUUCAACCAAAUUACGGCAGCACCACAUCUUGCCGAGCCCUGGAGCUGCCCUACUAAGAGCCUCCUUAGCCCUGGGUGCUGGGAAGGAUGGUGUACUCUUGCGGUCGCACUAGUGUGGAAUUCUCGGGUGUCAAGG
B5: ENSMUSG00000061578.871|Ksr2 (ssRNA)
RNA: GGGAGUUCUACAGUCCGACGAUCGCUUCGAUAUCCGCAUGCUAUUAGGUCAGAGGUAUCAAUACAUCUCCGGAAACAUCGUCACAGAUACCUAGAGGUACUUCAUUGAUCCCUUGAAAAGCAUGUCUUAAUUCUGUUAAGAUGUCAAUCAAGAUUACACAUCUCACUGCUUCACAGGCCAUCAGGGCCCCAUUCUGAGGUCCUGGGACACUACCCAAACCCUAGCACUCUCCCAGUGACUCUCCUAUGAGUACAUAUGCCAUCCUGCUUCCUUUGUGGCAAAACCCUGGGUCACCCAGAGACACUCUUGCGGUCGCACUAGUGUGGAAUUCUCGGGUGUCAAGG
B6: ENSMUSG00000058297.473|Spock2|21:25 (ssRNA)
RNA: GGGAGUUCUACAGUCCGACGAUCGCUUCGAUAUCCGCAUGCUAGCGGGCAGGAGAGGUAGGGCACACAUGGAAAGAGUUCAACCAAAUUACGGCAGCACCACAUCUUGCCGAGCCCUGGAGCUGCCCUACUAAGAGCCUCCUUAGCCCUGGGUGCUGGGAAGGAUGGUGUACGUUGGGGAAGUUUGAGGUUGGAGAGAGUAAAUGUGCCUUGAGAGACCACUCAGAGGUCCCAGGAGGAACGGGGGCGGGGCUUAGCCUGGGAGUUCUGGCAGGAGGCAAAGUUGGUGAGAGUCCUGGGACAUCUCUUGCGGUCGCACUAGUGUGGAAUUCUCGGGUGUCAAGG
B7: ENSMUSG00000058297.470|Spock2|39:43 (ssRNA)
RNA: GGGAGUUCUACAGUCCGACGAUCGCUUCGAUAUCCGCAUGCUAUGCUCCCGUUCCCUUGUUGCGGGCAGGAGAGGUAGGGCACACAUGGAAAGAGUUCAACCAAAUUACGGCAGCACCACAUCUUGCCGAGCCCUGGAGCUGCCCUACUAAGAGCCUCCUUAGCCCUGGGUGCUGGGAAGGAUGGUGUACGUUGGGGAAGUUUGAGGUUGGAGAGAGUAAAUGUGCCUUGAGAGACCACUCAGAGGUCCCAGGAGGAACGGGGGCGGGGCUUAGCCUGGGAGUUCUGGCAGGAGGCAAAGUUGCUCUUGCGGUCGCACUAGUGUGGAAUUCUCGGGUGUCAAGG
B8: ENSMUSG00000058297.474|Spock2 (ssRNA)
RNA: GGGAGUUCUACAGUCCGACGAUCGCUUCGAUAUCCGCAUGCUAAGGAGAGGUAGGGCUGUGUUGGAAAGAGUUCAACCAAAUUACGGCAGCACCACAUCUUGCCGAGCCCUGGAGCUGCCCUACUAAGAGCCUCCUUAGCCCUGGGUGCUGGGAAGGAUGGUGUACGUUGGGGAAGUUUGAGGUUGGAGAGAGUAAAUGUGCCUUGAGAGACCACUCAGAGGUCCCAGGAGGAACGGGGGCGGGGCUUAGCCUGGGAGUUCUGGCAGGAGGCAAAGUUGGUGAGAGUCCUGGGACAUCUUACCCUCUUGCGGUCGCACUAGUGUGGAAUUCUCGGGUGUCAAGG
B9: ENSMUSG00000058297.471|Spock2|33:37 (ssRNA)
RNA: GGGAGUUCUACAGUCCGACGAUCGCUUCGAUAUCCGCAUGCUACGUUCCCUUGUUGCGGGCAGGAGAGGUAGGGCACACAUGGAAAGAGUUCAACCAAAUUACGGCAGCACCACAUCUUGCCGAGCCCUGGAGCUGCCCUACUAAGAGCCUCCUUAGCCCUGGGUGCUGGGAAGGAUGGUGUACGUUGGGGAAGUUUGAGGUUGGAGAGAGUAAAUGUGCCUUGAGAGACCACUCAGAGGUCCCAGGAGGAACGGGGGCGGGGCUUAGCCUGGGAGUUCUGGCAGGAGGCAAAGUUGGUGAGACUCUUGCGGUCGCACUAGUGUGGAAUUCUCGGGUGUCAAGG
B10: ENSMUSG00000058297.470|Spock2 (ssRNA)
RNA: B7 RNA with A82U, C83G, A84U, C85G, A86U
B11: ENSMUSG00000058297.471|Spock2 (ssRNA)
RNA: B9 RNA with A76U, C77G, A78U, C79G, A80U
B12: ENSMUSG00000058297.472|Spock2|27:31 (ssRNA)
RNA: GGGAGUUCUACAGUCCGACGAUCGCUUCGAUAUCCGCAUGCUACUUGUUGCGGGCAGGAGAGGUAGGGCACACAUGGAAAGAGUUCAACCAAAUUACGGCAGCACCACAUCUUGCCGAGCCCUGGAGCUGCCCUACUAAGAGCCUCCUUAGCCCUGGGUGCUGGGAAGGAUGGUGUACGUUGGGGAAGUUUGAGGUUGGAGAGAGUAAAUGUGCCUUGAGAGACCACUCAGAGGUCCCAGGAGGAACGGGGGCGGGGCUUAGCCUGGGAGUUCUGGCAGGAGGCAAAGUUGGUGAGAGUCCUGCUCUUGCGGUCGCACUAGUGUGGAAUUCUCGGGUGUCAAGG
B13: ENSMUSG00000058297.472|Spock2 (ssRNA)
RNA: B12 RNA with A70U, C71G, A72U, C73G, A74U
B14: ENSMUSG00000058297.474|Spock2|15:19 (ssRNA)
RNA: B8 RNA with U58A, G59C, U60A, G61C, U62A
B15: ENSMUSG00000058297.473|Spock2 (ssRNA)
RNA: B6 RNA with A64U, C65G, A66U, C67G, A68U
B16: ENSMUSG00000058297.468|Spock2 (ssRNA)
RNA: GGGAGUUCUACAGUCCGACGAUCGCUUCGAUAUCCGCAUGCUACGUGUUCCUGCCUGCUCCCGUUCCCUUGUUGCGGGCAGGAGAGGUAGGGCUGUGUUGGAAAGAGUUCAACCAAAUUACGGCAGCACCACAUCUUGCCGAGCCCUGGAGCUGCCCUACUAAGAGCCUCCUUAGCCCUGGGUGCUGGGAAGGAUGGUGUACGUUGGGGAAGUUUGAGGUUGGAGAGAGUAAAUGUGCCUUGAGAGACCACUCAGAGGUCCCAGGAGGAACGGGGGCGGGGCUUAGCCUGGGAGUUCUGGCAGCUCUUGCGGUCGCACUAGUGUGGAAUUCUCGGGUGUCAAGG
B17: ENSMUSG00000058297.469|Spock2 (ssRNA)
RNA: GGGAGUUCUACAGUCCGACGAUCGCUUCGAUAUCCGCAUGCUACCUGCCUGCUCCCGUUCCCUUGUUGCGGGCAGGAGAGGUAGGGCUGUGUUGGAAAGAGUUCAACCAAAUUACGGCAGCACCACAUCUUGCCGAGCCCUGGAGCUGCCCUACUAAGAGCCUCCUUAGCCCUGGGUGCUGGGAAGGAUGGUGUACGUUGGGGAAGUUUGAGGUUGGAGAGAGUAAAUGUGCCUUGAGAGACCACUCAGAGGUCCCAGGAGGAACGGGGGCGGGGCUUAGCCUGGGAGUUCUGGCAGGAGGCACUCUUGCGGUCGCACUAGUGUGGAAUUCUCGGGUGUCAAGG

Sequence of TDP-43 (Q13148 whole entry): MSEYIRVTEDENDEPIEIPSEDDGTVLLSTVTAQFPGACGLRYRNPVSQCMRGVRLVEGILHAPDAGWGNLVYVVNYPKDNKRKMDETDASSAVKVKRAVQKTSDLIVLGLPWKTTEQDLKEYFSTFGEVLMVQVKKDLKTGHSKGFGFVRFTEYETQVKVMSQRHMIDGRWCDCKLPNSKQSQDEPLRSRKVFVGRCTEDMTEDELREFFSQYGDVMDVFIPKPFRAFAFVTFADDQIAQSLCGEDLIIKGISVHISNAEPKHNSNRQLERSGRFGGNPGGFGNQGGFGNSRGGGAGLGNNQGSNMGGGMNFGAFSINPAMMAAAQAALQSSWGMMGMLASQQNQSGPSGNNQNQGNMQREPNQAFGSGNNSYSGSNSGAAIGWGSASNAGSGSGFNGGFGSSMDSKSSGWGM

The assay has as its target TDP-43 (Homo sapiens, UniProt Q13148 1-414). Nature of the assay: RNA Bind-n-Seq with designed 260-mer pool; 25 mM Tris-HCl, 150 mM KCl, 3 mM MgCl2, BSA (printed 500 mg/mL), 20 units/mL SUPERase IN; pH not stated; 500 nM RNA pool, 1 h, 4 C; TDP-43 5, 50, 500 nM; high values mean tight binding. As to conditions: protein: recombinant; tags: SBP (GST cleaved off with PreScission; pGEX-GST-SBP). A digest of the protocol: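 Streptavidin beads captured recombinant SBP-tagged TDP-43 at 5, 50 or 500 nM, and the beads were incubated for 1 h at 4 °C with 500 nM of an in vitro-transcribed pool of 260-nt 3′ UTR oligos in 25 mM Tris-HCl, 150 mM KCl, 3 mM MgCl2, BSA and SUPERase IN. After washing, bound RNA was eluted with biotin, reverse transcribed, PCR-amplified and sequenced. Binding is reported as R, the mapped-read-normalized abundance of each oligo in the bound sample divided by its abundance in the input. Two independent protein batches served as duplicates.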
Take B1: the binding signal is 0.622 R (bound/input frequency ratio). Take B2: the binding signal was 0.27 R (bound/input frequency ratio).

As to B3, the binding signal was 0.504 R (bound/input frequency ratio). As for B4, the binding signal was 0.383 R (bound/input frequency ratio).

Regarding B5, the binding signal is 0.301 R (bound/input frequency ratio). To B6 belongs 3.59 R (bound/input frequency ratio); to B7, 5.26 R (bound/input frequency ratio). With B8, the binding signal was 5.67 R (bound/input frequency ratio). For the molecule B9, the binding signal was 4.19 R (bound/input frequency ratio). Then B10, with 8.94 R (bound/input frequency ratio). As to B11, the binding signal was 7.28 R (bound/input frequency ratio). To B12 belongs 4.63 R (bound/input frequency ratio); to B13, 7.38 R (bound/input frequency ratio); to B14, 3.2 R (bound/input frequency ratio). Then B15, with 6.95 R (bound/input frequency ratio); and B16, with 3.47 R (bound/input frequency ratio); and B17, with 2.58 R (bound/input frequency ratio).
